The values below come from PubChem BioAssay (NCI).

Compounds without any hit were thinned out: in the full panel of roughly 83,000, 20% have a hit.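 Plates (96-well) were seeded with cells, treated with compound at one concentration, and incubated for 48 hours before percent growth was determined.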 Values without a mark were called inactive. The source made the active and inactive calls. The calls were made as follows: active = growth percent below 10; inactive = the rest.

Among the test systems are NCI-H23 lung; NCI-H322M lung; HOP-62 NSCLC; NCI-H460 lung; HOP-92 NSCLC; NCI-H522 lung; A549/ATCC NSCLC; 786-0 renal; COLO 205 colon; DU-145 prostate; K-562 leukemia; MALME-3M melanoma; MDA-MB-231 breast; RXF 393 renal; SF-268 CNS; SF-295 CNS; SF-539 CNS; UACC-257 melanoma; M14 melanoma; HCT-15 colon.
Holding throughout (experiment): NCI-60 one-dose screen, 48 h (100 = growth as untreated, 0 = no growth, -100 = all killed)
Common to all, as to details: 10 µM unless noted

Turning to `CCOC(=O)c1cc2c(n1Cc1ccccc1)-c1oncc1CCC2`, the growth in the assay on NCI-H23 lung is 88.3%; in the assay on NCI-H322M lung, 107%; in the assay on HOP-62 NSCLC, 77.9%; with NCI-H460 lung, 97.3%; with HOP-92 NSCLC, 86.3%; in the assay with NCI-H522 lung, 61.4%. Further, the growth in the assay with A549/ATCC NSCLC was 59.2%; with 786-0 renal, 102%; with COLO 205 colon, 69%; in the assay with DU-145 prostate it was 114%; in the assay on K-562 leukemia, 24.1%; with MALME-3M melanoma, 39.2%. In addition, the growth in the assay on MDA-MB-231 breast is 74.4%; with RXF 393 renal it was 84.6%; with SF-268 CNS it was 88.7%; in the assay with SF-295 CNS, 98.2%; in the assay on SF-539 CNS, 83.3%; in the assay on UACC-257 melanoma, 82.5%. Moreover, the results for the growth with M14 melanoma and in the assay with HCT-15 colon were 68% and 45.7%, respectively.
`O=C1/C(=C/c2cccc(O)c2)COc2ccc(O)cc21`: the growth with NCI-H23 lung is 86.5%; in the assay with NCI-H322M lung it was 98.2%; with HOP-62 NSCLC, 103%; with NCI-H460 lung, 76.3%; with HOP-92 NSCLC it was 104%; in the assay with NCI-H522 lung, 36.6%. In addition, the growth in the assay on A549/ATCC NSCLC is 103%; with 786-0 renal, 82.1%; in the assay with COLO 205 colon, 102%; in the assay with DU-145 prostate it was 80.5%; in the assay on K-562 leukemia it was 7.52% (active); in the assay on MALME-3M melanoma, 78.6%. Besides, the growth with MDA-MB-231 breast was 103%; in the assay on RXF 393 renal, 115%; in the assay on SF-268 CNS it was 90.3%; with SF-295 CNS, 105%; with SF-539 CNS, 92.3%; with UACC-257 melanoma, 93.3%. Moreover, the growth in the assay on M14 melanoma was 85.3%; in the assay with HCT-15 colon it was 10.6%.
Consider `c1ccc(CNc2nc(Nc3ccccc3)nc3ccccc23)cc1`, for which the growth with NCI-H23 lung is 64.6%; in the assay on NCI-H322M lung, 46.5%; in the assay on HOP-62 NSCLC, -9% (active); in the assay on NCI-H460 lung, 48.2%; in the assay with HOP-92 NSCLC, -2.52% (active); with NCI-H522 lung it was 40.7%. Further, the growth is 29.6% with A549/ATCC NSCLC; 38.5% in the assay with 786-0 renal; 75.1% in the assay with COLO 205 colon; 40.5% in the assay on DU-145 prostate; 33.6% in the assay with K-562 leukemia; -7.75% (active) with MALME-3M melanoma. Moreover, the growth was 66.8% in the assay on MDA-MB-231 breast; 2.83% (active) in the assay with RXF 393 renal; 50.7% with SF-268 CNS; -61.1% (active) in the assay with SF-295 CNS; 40.2% with SF-539 CNS; 14.4% with UACC-257 melanoma. Further, the growth in the assay on M14 melanoma was 55%; with HCT-15 colon, 72.6%.
Turning to `CCOC(=O)c1cc2c(n1Cc1ccccc1OC)-c1oncc1CCC2`, the growth in the assay on NCI-H23 lung was 45.3%; in the assay with NCI-H322M lung, 86%; with HOP-62 NSCLC it was 45.3%; in the assay on NCI-H460 lung it was 18.4%; in the assay on HOP-92 NSCLC, 57%; in the assay with NCI-H522 lung, 19.2%. The growth with A549/ATCC NSCLC was 36.6%; in the assay with 786-0 renal, 49.6%; in the assay on COLO 205 colon it was 2.53% (active); in the assay on DU-145 prostate, 33.2%; with K-562 leukemia, 10.5%; with MALME-3M melanoma it was 20.7%. For the same compound, the growth was 53% in the assay with MDA-MB-231 breast; 5.36% (active) in the assay with RXF 393 renal; 57.6% with SF-268 CNS; 17% in the assay on SF-295 CNS; 3.92% (active) in the assay with SF-539 CNS; 50.4% in the assay on UACC-257 melanoma. The growth was 35% with M14 melanoma and 30.9% with HCT-15 colon.
Turning to `CCCCC1CCc2cccc3c(SCC(=O)N(C)c4ccc(Cl)cc4)cc[n+]1c23` (centres undefined), the growth is 98.9% in the assay with NCI-H23 lung; 110% in the assay on NCI-H322M lung; 107% with HOP-62 NSCLC; 109% with NCI-H460 lung; 127% in the assay with HOP-92 NSCLC; 97.5% in the assay with NCI-H522 lung. Further, the growth in the assay on A549/ATCC NSCLC is 106%; in the assay with 786-0 renal it was 106%; in the assay on COLO 205 colon it was 108%; with DU-145 prostate, 108%; with K-562 leukemia, 91.5%; in the assay with MALME-3M melanoma, 106%. Further, the growth with MDA-MB-231 breast is 109%; in the assay with RXF 393 renal it was 128%; with SF-268 CNS, 113%; with SF-295 CNS it was 106%; in the assay on SF-539 CNS, 110%; in the assay on UACC-257 melanoma it was 110%. Also, the figures for the growth in the assay on M14 melanoma and with HCT-15 colon were 105% and 110%, respectively.
With `COc1ccc(C2=Nn3c(NN)nnc3SC2)cc1`, the growth in the assay with NCI-H23 lung is 95.9%; with NCI-H322M lung, 95.2%; with HOP-62 NSCLC it was 104%; with NCI-H460 lung it was 112%; in the assay on HOP-92 NSCLC it was 105%; in the assay with NCI-H522 lung it was 75.5%. Further, the growth with A549/ATCC NSCLC is 87.2%; in the assay with 786-0 renal, 104%; in the assay with COLO 205 colon, 108%; in the assay on DU-145 prostate it was 103%; with K-562 leukemia, 83.3%; in the assay on MALME-3M melanoma it was 109%. The growth with MDA-MB-231 breast is 103%; with RXF 393 renal it was 95.8%; in the assay with SF-268 CNS it was 100%; in the assay with SF-295 CNS, 106%; with SF-539 CNS, 95.6%; in the assay on UACC-257 melanoma, 84.3%. Also, the growth with M14 melanoma was 113%; in the assay with HCT-15 colon, 114%.
As for `O=C1NC(=S)NC(=O)C1=Cc1cn(Cc2cn(Cc3cccc4ccccc34)nn2)c2ccccc12`, the growth in the assay with NCI-H23 lung was 88%; with NCI-H322M lung it was 93.7%; in the assay on HOP-62 NSCLC it was 94.9%; in the assay with NCI-H460 lung, 89.4%; in the assay on HOP-92 NSCLC it was 102%; in the assay on NCI-H522 lung, 97.2%. Also, the growth was 106% with A549/ATCC NSCLC; 115% in the assay on 786-0 renal; 114% in the assay on COLO 205 colon; 105% in the assay on DU-145 prostate; 121% with K-562 leukemia; 86.5% with MALME-3M melanoma. In addition, the growth is 87.6% with MDA-MB-231 breast; 84.6% in the assay with RXF 393 renal; 95.4% in the assay with SF-268 CNS; 98.4% in the assay on SF-295 CNS; 96.3% with SF-539 CNS; 103% with UACC-257 melanoma. For the same compound, the values for the growth with M14 melanoma and in the assay with HCT-15 colon were 95% and 100%, respectively.
On to `COc1cc(C(=O)Nc2ccc(-c3nc4ccccc4[nH]3)cc2)cc(OC)c1OC`, for which the growth is 72.6% with NCI-H23 lung; 94.5% in the assay with NCI-H322M lung; 42.5% in the assay on HOP-62 NSCLC; 22.6% in the assay on NCI-H460 lung; 56.4% in the assay with HOP-92 NSCLC; 25% with NCI-H522 lung. In addition, the growth in the assay on A549/ATCC NSCLC was 45.8%; in the assay with 786-0 renal, 73.4%; in the assay on COLO 205 colon it was 44.6%; in the assay on DU-145 prostate it was 87.9%; in the assay on K-562 leukemia, 15.2%; in the assay on MALME-3M melanoma, 81.3%. The growth in the assay with MDA-MB-231 breast was 61.4%; with RXF 393 renal, 28%; in the assay on SF-268 CNS, 55.4%; with SF-295 CNS, 9.85% (active); with SF-539 CNS it was 34.7%; in the assay with UACC-257 melanoma, 78.1%. For the same compound, the growth with M14 melanoma was 43.5%.
